Our source for the growth values is PubChem BioAssay (NCI).

Among the test systems are SK-MEL-2 melanoma; EKVX NSCLC; SN12C renal; UO-31 renal; TK-10 renal; ACHN renal; CAKI-1 renal; A498 renal; CCRF-CEM leukemia; MOLT-4 leukemia; SR leukemia; RPMI-8226 leukemia; OVCAR-8 ovarian; OVCAR-5 ovarian; OVCAR-4 ovarian; SK-OV-3 ovarian; OVCAR-3 ovarian; HS 578T breast; NCI/ADR-RES ovarian; IGROV1 ovarian.
Holding throughout (assay): NCI-60 one-dose screen, 48 h (100 = growth as untreated, 0 = no growth, -100 = all killed)
What all share (conditions): 10 µM

About 83,000 compounds went through this panel and 20% of them were active in at least one assay; those are over-represented in the sample as a whole.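 Note: values are percent growth. 100 is the growth of untreated cells, values between 100 and 0 indicate rising inhibition; between -100 and 0 indicates cell death.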 A number with no mark means an inactive call. Active and inactive are the calls of the source. How the source made its calls: active means growth percent below 10; inactive means the rest.

As for `COC(=O)c1cc2oc(/C=C3/SC(=S)N(N)C3=O)cc2n1Cc1ccccc1`, the growth with SK-MEL-2 melanoma was -14% (active); in the assay on EKVX NSCLC, 55.8%; with SN12C renal it was 63.5%; in the assay on UO-31 renal, -22.1% (active); with TK-10 renal, -4.58% (active); in the assay with ACHN renal, 48.5%. The growth with CAKI-1 renal is 60.2%; with A498 renal, -76.4% (active); in the assay with CCRF-CEM leukemia, 6.84% (active); in the assay with MOLT-4 leukemia, 4.64% (active); in the assay on SR leukemia, 20.8%; with RPMI-8226 leukemia, -4.46% (active). Further, the growth in the assay with OVCAR-8 ovarian is 31.1%; with OVCAR-5 ovarian it was 72.6%; in the assay with OVCAR-4 ovarian, 51%; with SK-OV-3 ovarian, 98.2%; with OVCAR-3 ovarian, 55%; in the assay with HS 578T breast, -27.4% (active). Besides, the growth in the assay on NCI/ADR-RES ovarian was 52.5%.
Take `O=C1/C=C/[C@@H](O)[C@@H]2C[C@@H](O)C[C@H]2/C=C/CCC[C@@H](C(F)(F)F)O1`: the growth in the assay with SK-MEL-2 melanoma is 86.3%; in the assay with EKVX NSCLC, 90.4%; in the assay with SN12C renal, 90.3%; in the assay with UO-31 renal it was 47.6%; in the assay on TK-10 renal, 73.7%; in the assay with ACHN renal, 98.3%. In addition, the growth was 98.4% in the assay with CAKI-1 renal; 84.8% in the assay with A498 renal; 92.2% in the assay on CCRF-CEM leukemia; 84.7% with MOLT-4 leukemia; 102% with SR leukemia; 97.7% in the assay with RPMI-8226 leukemia. Moreover, the growth in the assay on OVCAR-8 ovarian is 83.2%; in the assay on OVCAR-5 ovarian it was 107%; in the assay with OVCAR-4 ovarian, 75.3%; with SK-OV-3 ovarian, 96%; in the assay on IGROV1 ovarian it was 105%; in the assay on OVCAR-3 ovarian, 69.8%. Also, the figures for the growth in the assay with HS 578T breast and with NCI/ADR-RES ovarian were 74.2% and 92.5%, respectively.
Turning to `O=[N+]([O-])c1cccc(/C=N/NC(=S)NC23CC4CC(CC(C4)C2)C3)c1`, the growth in the assay with SK-MEL-2 melanoma was 96%; with EKVX NSCLC it was 71.2%; with SN12C renal, 83.1%; in the assay on UO-31 renal it was 89.9%; with TK-10 renal it was 96.6%; in the assay with ACHN renal, 49.6%. In addition, the growth is 89.9% in the assay with CAKI-1 renal; 97.1% in the assay on A498 renal; 86.2% with CCRF-CEM leukemia; 96.3% in the assay with MOLT-4 leukemia; 81.4% in the assay with SR leukemia; 93.1% in the assay on RPMI-8226 leukemia. Besides, the growth was 40.6% in the assay with OVCAR-8 ovarian; 101% in the assay with OVCAR-5 ovarian; 39.5% in the assay with OVCAR-4 ovarian; 62.4% with SK-OV-3 ovarian; 76.3% with IGROV1 ovarian; 85.9% in the assay on OVCAR-3 ovarian. Moreover, the growth is 67.5% with HS 578T breast and 67.2% in the assay with NCI/ADR-RES ovarian.
`NS(=O)(=O)Oc1ccc2c(ccn2C(=O)C23CC4CC(CC(C4)C2)C3)c1`: the growth was 116% with SK-MEL-2 melanoma; 109% in the assay on EKVX NSCLC; 97.8% with SN12C renal; 80.4% in the assay with UO-31 renal; 106% in the assay on TK-10 renal; 101% in the assay with ACHN renal. Also, the growth in the assay on CAKI-1 renal was 94.4%; in the assay on A498 renal, 98.1%; in the assay with CCRF-CEM leukemia, 99%; in the assay on MOLT-4 leukemia it was 101%; in the assay on SR leukemia, 111%; with RPMI-8226 leukemia it was 110%. Besides, the growth with OVCAR-8 ovarian is 105%; in the assay with OVCAR-5 ovarian it was 105%; in the assay on OVCAR-4 ovarian it was 104%; with SK-OV-3 ovarian it was 121%; in the assay with IGROV1 ovarian it was 110%; in the assay on OVCAR-3 ovarian, 117%. Also, the figures for the growth in the assay on HS 578T breast and with NCI/ADR-RES ovarian were 109% and 95.5%, respectively.
With `COc1ccc(Cl)cc1Nc1nc(C(F)(F)F)ccc1C(=O)N/N=C/c1cc(OC)c(OC)c(OC)c1`, the growth with SK-MEL-2 melanoma was 9.11% (active); with EKVX NSCLC, 32.6%; in the assay on SN12C renal, 25.1%; in the assay on UO-31 renal, 15.4%; with TK-10 renal it was 20.2%; in the assay with ACHN renal, 16%. The growth with CAKI-1 renal is 27.6%; in the assay with A498 renal, 26.8%; in the assay on CCRF-CEM leukemia, 9.22% (active); in the assay on MOLT-4 leukemia, 9.62% (active); in the assay on SR leukemia, 14.1%; in the assay with RPMI-8226 leukemia, 23%. In addition, the growth was 53.2% in the assay with OVCAR-8 ovarian; 62.4% with OVCAR-5 ovarian; 23.7% in the assay on OVCAR-4 ovarian; 34.9% in the assay with SK-OV-3 ovarian; 10.2% in the assay on OVCAR-3 ovarian; -11.3% (active) in the assay on HS 578T breast. The growth in the assay on NCI/ADR-RES ovarian is 0.977% (active).
For `CN1CCN(CCCn2c(=O)c3sc4ncccc4c3n3nnc(-c4ccccc4)c23)CC1`, the growth in the assay on SK-MEL-2 melanoma was -10.7% (active); in the assay with EKVX NSCLC, 2.42% (active); in the assay with SN12C renal, 47.5%; in the assay on UO-31 renal, -74.5% (active); with TK-10 renal it was -44.3% (active); in the assay with ACHN renal it was -6.48% (active). Also, the growth in the assay on CAKI-1 renal was -39.2% (active); in the assay with A498 renal it was 64.6%; with CCRF-CEM leukemia, -14.7% (active); with MOLT-4 leukemia it was -20% (active); with SR leukemia, -38% (active); in the assay on RPMI-8226 leukemia, -2.66% (active). Also, the growth was 16.9% in the assay on OVCAR-8 ovarian; 59.3% with OVCAR-5 ovarian; -29% (active) with OVCAR-4 ovarian; -47.4% (active) with OVCAR-3 ovarian; -12.2% (active) in the assay with HS 578T breast; 33.1% in the assay with NCI/ADR-RES ovarian.
`O=S(=O)(Oc1ccc(-c2ccc3sccc3c2)cc1)c1ccccc1`: the growth in the assay with SK-MEL-2 melanoma was 111%; in the assay on EKVX NSCLC, 95.8%; in the assay on SN12C renal, 97.7%; with UO-31 renal, 97.7%; in the assay on TK-10 renal it was 99.8%; in the assay with ACHN renal, 112%. Also, the growth in the assay with CAKI-1 renal is 87%; in the assay with A498 renal, 89.2%; with CCRF-CEM leukemia, 98.9%; in the assay on MOLT-4 leukemia it was 91.7%; in the assay with SR leukemia, 105%; in the assay on RPMI-8226 leukemia it was 107%. Moreover, the growth was 106% in the assay on OVCAR-8 ovarian; 97.3% in the assay on OVCAR-5 ovarian; 103% with OVCAR-4 ovarian; 107% in the assay on SK-OV-3 ovarian; 107% in the assay with IGROV1 ovarian; 110% with OVCAR-3 ovarian. Moreover, the growth is 108% with HS 578T breast and 103% in the assay with NCI/ADR-RES ovarian.
For the molecule `NS(=O)(=O)Oc1ccc(-c2ccc3sccc3c2)cc1`, the growth in the assay with SK-MEL-2 melanoma was 105%; in the assay with EKVX NSCLC, 13.3%; in the assay with SN12C renal, 94.3%; in the assay on UO-31 renal it was 82.1%; in the assay with TK-10 renal, 94%; in the assay with ACHN renal, 94.1%. Moreover, the growth in the assay with CAKI-1 renal is 83.6%; with A498 renal, 99.8%; in the assay with CCRF-CEM leukemia, 108%; in the assay with MOLT-4 leukemia, 97.4%; in the assay on SR leukemia, 115%; with RPMI-8226 leukemia it was 107%. The growth in the assay on OVCAR-8 ovarian is 102%; with OVCAR-5 ovarian, 88.8%; in the assay on OVCAR-4 ovarian, 97.3%; in the assay with SK-OV-3 ovarian, 108%; in the assay with IGROV1 ovarian, 101%; with OVCAR-3 ovarian it was 106%. Moreover, the growth with HS 578T breast is 44.6%; with NCI/ADR-RES ovarian, 95.3%.
